# From paper PMC11062922 (Nature Chemical Biology, 2023)
# Like-named read-outs stand apart in the source and are kept apart here.
# Columns and labels:
# [1] = test system: AAK1; parameters: species or system human, MV4-11 + K-562 + COLO205 + SK-N-BE2 + OVCAR-8; conditions: read-out: apparent Kd, n = 1
# [2] = test system: CLK1; parameters: species or system human, MV4-11 + K-562 + COLO205 + SK-N-BE2 + OVCAR-8; conditions: read-out: apparent Kd, n = 1
# [3] = test system: CLK4; parameters: species or system human, MV4-11 + K-562 + COLO205 + SK-N-BE2 + OVCAR-8; conditions: read-out: apparent Kd, n = 1
# [4] = test system: CSNK2A1;CSNK2A3; parameters: species or system human, MV4-11 + K-562 + COLO205 + SK-N-BE2 + OVCAR-8; conditions: read-out: apparent Kd, n = 1
# [5] = test system: CSNK2A2; parameters: species or system human, MV4-11 + K-562 + COLO205 + SK-N-BE2 + OVCAR-8; conditions: read-out: apparent Kd, n = 1
# [6] = test system: GAK; parameters: species or system human, MV4-11 + K-562 + COLO205 + SK-N-BE2 + OVCAR-8; conditions: read-out: apparent Kd, n = 1
# [7] = test system: GSK3A; parameters: species or system human, MV4-11 + K-562 + COLO205 + SK-N-BE2 + OVCAR-8; conditions: read-out: apparent Kd, n = 1
# [8] = test system: GSK3B; parameters: species or system human, MV4-11 + K-562 + COLO205 + SK-N-BE2 + OVCAR-8; conditions: read-out: apparent Kd, n = 1
# [9] = test system: MELK; parameters: species or system human, MV4-11 + K-562 + COLO205 + SK-N-BE2 + OVCAR-8; conditions: read-out: apparent Kd; compound concentrations: 100 nM and 1000 nM (sheet 'Samples'), CATDS: 1.02944782662895E-2; n = 1
# [10] = test system: NUAK1; parameters: species or system human, MV4-11 + K-562 + COLO205 + SK-N-BE2 + OVCAR-8; conditions: read-out: apparent Kd, n = 1
# [11] = test system: PAK4; parameters: species or system human, MV4-11 + K-562 + COLO205 + SK-N-BE2 + OVCAR-8; conditions: read-out: apparent Kd, n = 1
# [12] = test system: PKN1; parameters: species or system human, MV4-11 + K-562 + COLO205 + SK-N-BE2 + OVCAR-8; conditions: read-out: apparent Kd, n = 1
# [13] = test system: PKN3; parameters: species or system human, MV4-11 + K-562 + COLO205 + SK-N-BE2 + OVCAR-8; conditions: read-out: apparent Kd, n = 1;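 on IC50: NanoBRET target engagement in HEK293T cells transiently expressing full-length PKN3 with C-terminal NanoLuc, displacement of fluorescent tracer K5 (500 nM), BRET read after 2 h equilibration at 37 °C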
# [14] = test system: PRKAG1; parameters: species or system human, MV4-11 + K-562 + COLO205 + SK-N-BE2 + OVCAR-8; conditions: read-out: apparent Kd, n = 1
# [15] = biological target: Q6ZSR9 (human, UniProt Q6ZSR9); parameters: species or system MV4-11 + K-562 + COLO205 + SK-N-BE2 + OVCAR-8; conditions: read-out: apparent Kd, n = 1
# [16] = test system: RET; parameters: species or system human, MV4-11 + K-562 + COLO205 + SK-N-BE2 + OVCAR-8; conditions: read-out: apparent Kd, n = 1
# [17] = test system: SIK2; parameters: species or system human, MV4-11 + K-562 + COLO205 + SK-N-BE2 + OVCAR-8; conditions: read-out: apparent Kd, n = 1
# [18] = test system: PKN3; conditions: hek293t cells;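 on IC50: NanoBRET target engagement in HEK293T cells transiently expressing full-length PKN3 with C-terminal NanoLuc, displacement of fluorescent tracer K5 (500 nM), BRET read after 2 h equilibration at 37 °C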
# [19] = test system: BMP2K; parameters: species or system human, MV4-11 + K-562 + COLO205 + SK-N-BE2 + OVCAR-8; conditions: read-out: apparent Kd; compound concentrations:100 nM and 1000 nM (sheet 'Samples'); n = 1
# [20] = test system: FLT4; parameters: species or system human, MV4-11 + K-562 + COLO205 + SK-N-BE2 + OVCAR-8; conditions: read-out: apparent Kd; compound concentrations:100 nM and 1000 nM (sheet 'Samples'); n = 1
# [21] = compound concentrations:100 nM and 1000 nM (sheet 'Samples')
# Q6ZSR9, sequence (Q6ZSR9 whole entry, looked up): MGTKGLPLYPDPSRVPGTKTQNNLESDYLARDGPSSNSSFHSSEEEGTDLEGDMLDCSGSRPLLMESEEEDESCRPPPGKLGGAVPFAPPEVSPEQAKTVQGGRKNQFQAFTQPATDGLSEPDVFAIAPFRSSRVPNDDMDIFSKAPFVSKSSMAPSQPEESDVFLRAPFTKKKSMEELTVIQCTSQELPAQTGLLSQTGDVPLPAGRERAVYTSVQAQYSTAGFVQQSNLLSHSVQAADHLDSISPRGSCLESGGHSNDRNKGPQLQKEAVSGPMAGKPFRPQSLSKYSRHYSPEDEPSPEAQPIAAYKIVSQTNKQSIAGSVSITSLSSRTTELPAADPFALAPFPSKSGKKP
compound,measurement,setting,value
CN(c1ccc(NC(=O)Nc2cccc(Cl)c2)cc1)c1ccnc(N)n1.Cl [GW830707A],potency estimated from few doses,"[1]; compound concentrations: 100 nM and 1000 nM (sheet 'Samples'), CATDS: 1.09630092870236E-2",1150 nM
same,potency estimated from few doses,"[2]; compound concentrations: 100 nM and 1000 nM (sheet 'Samples'), CATDS: 2.1787512742807501E-2",42 nM
same,potency estimated from few doses,"[3]; compound concentrations: 100 nM and 1000 nM (sheet 'Samples'), CATDS: 1.6953828831644601E-2",90.4 nM
same,potency estimated from few doses,"[4]; compound concentrations: 100 nM and 1000 nM (sheet 'Samples'), CATDS: 1.0372533520716E-2",1990 nM
same,potency estimated from few doses,"[5]; compound concentrations: 100 nM and 1000 nM (sheet 'Samples'), CATDS: 1.04920498001006E-2",1760 nM
same,potency estimated from few doses,"[6]; compound concentrations: 100 nM and 1000 nM (sheet 'Samples'), CATDS: 2.5195285382478599E-2",29.6 nM
same,potency estimated from few doses,"[7]; compound concentrations: 100 nM and 1000 nM (sheet 'Samples'), CATDS: 2.1035735190854499E-2",46.1 nM
same,potency estimated from few doses,"[8]; compound concentrations: 100 nM and 1000 nM (sheet 'Samples'), CATDS: 1.8960420623414999E-2",62.2 nM
same,potency estimated from few doses,[9],2160 nM
same,potency estimated from few doses,"[10]; compound concentrations: 100 nM and 1000 nM (sheet 'Samples'), CATDS: 1.06533204099584E-2",1510 nM
same,potency estimated from few doses,"[11]; compound concentrations: 100 nM and 1000 nM (sheet 'Samples'), CATDS: 1.12669730748303E-2",911 nM
same,potency estimated from few doses,"[12]; compound concentrations: 100 nM and 1000 nM (sheet 'Samples'), CATDS: 1.22442733693101E-2",482 nM
same,potency estimated from few doses,"[13]; compound concentrations: 100 nM and 1000 nM (sheet 'Samples'), CATDS: 1.09744327233877E-2",1140 nM
same,potency estimated from few doses,"[14]; compound concentrations: 100 nM and 1000 nM (sheet 'Samples'), CATDS: 2.2358938635015799E-2",39.4 nM
same,potency estimated from few doses,"[15]; compound concentrations: 100 nM and 1000 nM (sheet 'Samples'), CATDS: 1.11912324380908E-2",964 nM
same,potency estimated from few doses,"[16]; compound concentrations: 100 nM and 1000 nM (sheet 'Samples'), CATDS: 1.6938963358117499E-2",90.7 nM
same,potency estimated from few doses,"[17]; compound concentrations: 100 nM and 1000 nM (sheet 'Samples'), CATDS: 1.7275561883006999E-2",84.5 nM
CCn1c(-c2nonc2N)nc2c(C#CCN)ncc(OCCCN)c21.O=C(O)C(F)(F)F [GSK561866B],potency estimated from few doses,"[12]; compound concentrations: 100 nM and 1000 nM (sheet 'Samples'), CATDS: 0.15879588217707499",65.5 nM
same,potency estimated from few doses,"[13]; compound concentrations: 100 nM and 1000 nM (sheet 'Samples'), CATDS: 0.49894757840635401",5.21 nM
same,IC50,"[18]; read-out: Average, SD, n = 4",7970 nM
same,IC50,[18]; read-out: Rep 1,13000 nM
same,IC50,[18]; read-out: Rep 2,11200 nM
same,IC50,[18]; read-out: Rep 3,4910 nM
same,IC50,[18]; read-out: Rep 4,2820 nM
CC(C)N1CCC(n2cnc(-c3ccc(F)cc3)c2-c2ccnc(N)n2)CC1 [SB-223132],potency estimated from few doses,[1]; [21],730 nM
same,potency estimated from few doses,[19],531 nM
same,potency estimated from few doses,[2]; [21],572 nM
same,potency estimated from few doses,[3]; [21],686 nM
same,potency estimated from few doses,[4]; [21],1070 nM
same,potency estimated from few doses,[5]; [21],1400 nM
same,potency estimated from few doses,[20],968 nM
same,potency estimated from few doses,[6]; [21],333 nM
same,potency estimated from few doses,[7]; [21],359 nM
same,potency estimated from few doses,[8]; [21],441 nM
same,potency estimated from few doses,[10]; [21],1160 nM
same,potency estimated from few doses,[11]; [21],726 nM
same,potency estimated from few doses,[12]; [21],1440 nM
same,potency estimated from few doses,[13]; [21],1010 nM
same,potency estimated from few doses,[14]; [21],884 nM
same,potency estimated from few doses,[15]; [21],581 nM
same,potency estimated from few doses,[16]; [21],579 nM
same,potency estimated from few doses,[17]; [21],700 nM
